PubChem BioAssay (Tox21)
Records with an inconclusive call do not appear. Activity calls are given as the source filed them. Unless noted, calls come from the whole dose curve; as a rule, active = well fitted curve in the direction sought with a large enough effect in the repeat runs; inconclusive = weak or mixed curves; inactive = no such curve, though single readings can be large; an effect the other way counts as inactive or inconclusive.

How the values were obtained:
[1] = qHTS assay to identify small molecule antagonists of the glucocorticoid receptor (GR) signaling pathway - cell viability counter screen (AID 720693); note: nearly all actives have a fitted effect of over 55% in size
[2] = qHTS assay for identifying genotoxic compounds that show differential cytotoxicity against isogenic chicken DT40 cell lines with known DNA damage response pathways - wild type cell line (AID 743012); note: nearly all actives have a fitted effect of over 60% in size
Summary of the method: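 First, wild type DT40 cells were plated at 300 per well and equilibrated about 0.5 h at 37 C/5% CO2. Next, compounds in DMSO were added and exposure lasted 40 h. Finally, CellTiter-Glo was added for 30 min at room temperature and luminescence recorded.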

[3] = qHTS assay for identifying genotoxic compounds that show differential cytotoxicity against isogenic chicken DT40 cell lines with known DNA damage response pathways - Rad54/Ku70 mutant cell line (AID 743015); note: nearly all actives have a fitted effect of over 60% in size
[4] = qHTS assay to identify small molecule antagonists of the androgen receptor (AR) signaling pathway - cell viability counter screen (AID 743033; note: nearly all actives have a fitted effect of over 45% in size)
[5] = qHTS assay to identify small molecule antagonists of the androgen receptor (AR) signaling pathway using the MDA cell line - cell viability counter screen (AID 743041; note: nearly all actives have a fitted effect of over 45% in size)
Summary of the method: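 Same-well cytotoxicity was assessed by CellTiter-Fluor in MDA-kb2 AR-luc cells after 16 h of compound treatment under R1881 agonism.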

[6] = qHTS assay for identifying genotoxic compounds that show differential cytotoxicity against isogenic chicken DT40 cell lines with known DNA damage response pathways - Rev3 mutant cell line (AID 743014); note: nearly all actives have a fitted effect of over 55% in size
[7] = qHTS assay to identify small molecule antagonists of the thyroid receptor (TR) signaling pathway - cell viability counter screen (AID 743064); note: nearly all actives have a fitted effect of over 50% in size
Summary of the method: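 Viability of T3-stimulated (1 nM final) GH3.TRE-Luc cells is measured by CellTiter-Fluor fluorescence after 23.5 h compound exposure at 37 °C plus 30 min reagent incubation.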

[8] = target: Androgen receptor (Homo sapiens) (UniProt P10275); test: qHTS assay to identify small molecule antagonists of the androgen receptor (AR) signaling pathway (AID 743035; active = well fitted inhibition curve with a large enough effect in the signal ratio in the repeat runs, not every such curve was filed as active; the % refers to the signal ratio)
Summary of the method: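 Beta-lactamase FRET read (2 h RT incubation with LiveBLAzer B/G) following 16 h of compound plus R1881 treatment of AR-UAS-bla HEK293 cells, which had been pre-incubated 4 h at 37C.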

[9] = target: Androgen receptor (Homo sapiens) (UniProt P10275); test: qHTS assay to identify small molecule agonists of the androgen receptor (AR) signaling pathway using the MDA cell line (AID 743040; note: nearly all actives have a fitted effect of over 20% in size)
Summary of the method: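 Human breast carcinoma MDA-kb2 reporter cells (MMTV-luc, AR/GR elements) were treated for 16 h at 37C in 0% CO2 following a 5 h settling period. Signal was quantified by ONE-Glo luminescence.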

[10] = target: Androgen receptor (Homo sapiens) (UniProt P10275); test: qHTS assay to identify small molecule antagonists of the androgen receptor (AR) signaling pathway using the MDA cell line (AID 743042; note: nearly all actives have a fitted effect of over 55% in size)
Summary of the method: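 MDA-kb2 breast carcinoma cells carrying MMTV-luciferase (AR/GR responsive) were co-treated with compounds and the agonist R1881 for 16 h at 37C. Inhibition read as ONE-Glo luminescence; CellTiter-Fluor fluorescence measured in parallel for cytotoxicity.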

Measured: Potency

Sequence of Androgen receptor (Homo sapiens) (P10275 whole entry, looked up): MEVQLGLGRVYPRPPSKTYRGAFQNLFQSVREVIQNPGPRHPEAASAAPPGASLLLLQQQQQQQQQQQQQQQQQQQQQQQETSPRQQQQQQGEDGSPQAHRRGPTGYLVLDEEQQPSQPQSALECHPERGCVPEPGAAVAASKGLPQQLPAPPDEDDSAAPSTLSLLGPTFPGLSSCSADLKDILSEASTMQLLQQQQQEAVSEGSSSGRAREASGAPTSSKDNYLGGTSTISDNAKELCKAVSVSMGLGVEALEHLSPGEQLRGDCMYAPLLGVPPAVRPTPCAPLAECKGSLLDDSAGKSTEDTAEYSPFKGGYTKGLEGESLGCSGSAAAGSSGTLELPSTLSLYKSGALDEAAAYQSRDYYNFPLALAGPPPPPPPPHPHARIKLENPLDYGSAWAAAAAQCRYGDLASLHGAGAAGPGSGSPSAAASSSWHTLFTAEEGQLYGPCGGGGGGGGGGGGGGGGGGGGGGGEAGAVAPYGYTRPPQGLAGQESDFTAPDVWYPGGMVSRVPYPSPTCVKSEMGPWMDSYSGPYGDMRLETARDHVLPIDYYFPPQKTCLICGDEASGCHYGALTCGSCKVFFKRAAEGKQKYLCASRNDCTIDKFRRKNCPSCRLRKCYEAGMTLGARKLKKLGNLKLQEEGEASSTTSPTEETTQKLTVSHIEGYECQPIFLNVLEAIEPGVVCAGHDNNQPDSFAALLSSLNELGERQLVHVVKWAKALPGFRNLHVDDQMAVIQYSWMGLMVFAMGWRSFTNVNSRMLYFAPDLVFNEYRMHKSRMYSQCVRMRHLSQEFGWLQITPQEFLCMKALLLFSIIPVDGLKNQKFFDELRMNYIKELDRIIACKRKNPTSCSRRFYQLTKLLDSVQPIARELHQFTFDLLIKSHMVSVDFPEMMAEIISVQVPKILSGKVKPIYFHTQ

CC(C)(O)c1ccc(C(C)(C)O)cc1
inactive: [1] | [2] | [3] | [4] | [5]

CCCCS
inactive: [1] | [2] | [6] | [3] | [5] | [7]

NC[C@H]1O[C@H](O[C@H]2[C@H](O)[C@@H](O[C@H]3O[C@H](CO)[C@@H](O)[C@H](N)[C@H]3O)[C@H](N)C[C@@H]2N)[C@H](N)[C@@H](O)[C@@H]1O
inactive: [1] | [2] | [6] | [3] | [5] | [7]

Cc1nnc(C(=O)NC(C)(C)c2nc(C(=O)NCc3ccc(F)cc3)c(O)c(=O)n2C)o1
inactive: [1] | [2] | [6] | [3] | [5] | [7]

N=C(N)N
inactive: [1] | [2] | [6] | [3] | [5] | [7]

CCOc1ccccc1OCCN[C@H](C)Cc1ccc(OC)c(S(N)(=O)=O)c1
inactive: [1] | [2] | [3] | [4] | [5] | [7]

CCC(C)(C)C
inactive: [1] | [2] | [3] | [4] | [5]

Cc1ccc(N)nc1
inactive: [1] | [2] | [3] | [4] | [8] | [9] | [5] | [10] | [7]

CC[N+](C)(CC)CC
inactive: [1] | [2] | [6] | [3] | [5] | [7]

C=CCCCCCCCCOC(C)=O
inactive: [1] | [2] | [6] | [4] | [7]

CC1(C)C(=O)C(C)(C)C1=O
inactive: [1] | [2] | [3] | [4] | [8] | [9] | [5] | [10] | [7]

COc1cc(NS(=O)(=O)c2ccc(N)cc2)ncn1
inactive: [1] | [2] | [6] | [3] | [5] | [7]

CC(C)(C)OC=O
inactive: [1] | [2] | [6] | [3] | [5] | [7]

NCC1CCC(C(=O)Oc2ccc(CCC(=O)O)cc2)CC1 (stereo not drawn)
inactive: [1] | [2] | [6] | [3] | [7]

O=C(O)P(=O)(O)O
inactive: [1] | [2] | [3] | [4] | [5] | [7]

CC(=O)Nc1ccc(OCCOCCOc2ccc(NC(C)=O)cc2)cc1
inactive: [1] | [2] | [3] | [4] | [5] | [7]
